We go through 9 compounds from PubChem BioAssay (Tox21).

Structures are written as SMILES. Results filed as inconclusive are left out. Unmarked numbers belong to inactive results. The source made the active and inactive calls. Unless noted, the call rests on the fitted dose curve; in most records, active means well fitted curve in the direction sought with a large enough effect in the repeat runs; inconclusive means weak or mixed curves; inactive means no such curve, though single readings can be large; an effect the other way counts as inactive or inconclusive.

Assay [1] is described as follows: qHTS assay for small molecule agonists of the antioxidant response element (ARE) signaling pathway (AID 743202; active means well fitted activation curve with a large enough effect in the signal ratio in the repeat runs, not every such curve was filed as active; the % refers to the signal ratio). In short, it runs like this: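 Following a 16 h, 37 C exposure of reporter HepG2 cells (ARE-driven beta-lactamase, 2,000 cells/well) to compounds, FRET substrate was applied for 2 h at room temperature and fluorescence intensity recorded.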
For orientation: Quantitative high-throughput screening tests each substance at several concentrations.

Assay [2] in a line: qHTS assay for small molecule agonists of the antioxidant response element (ARE) signaling pathway - cell viability counter screen (AID 743203; calls by dose curve; further: nearly all actives have a fitted effect of over 55% in size; further: potency means the concentration at half of the fitted maximal effect). In short, it runs like this: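 ATP content via CellTiter-Glo luminescence served as the viability measure. Cells: ARE-bla HepG2, 2,000 per well. Exposure: 16 hrs, 37C/5% CO2.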
A short description of assay [3]: qHTS assay for small molecule activators of the heat shock response signaling pathway - cell viability counter screen (AID 743209). Further: nearly all actives have a fitted effect of over 50% in size. In short, it runs like this: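 Compounds dissolved in DMSO were added to overnight-plated HSE-bla HeLa cells and left 5 h at 37 C. Cell viability was quantified by luminescence using CellTiter-Glo.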
Assay [4] in a line: qHTS assay to identify small molecule agonists of the peroxisome proliferator-activated receptor delta (PPARd) signaling pathway - cell viability counter screen (AID 743211). Further: nearly all actives have a fitted effect of over 55% in size. In short, it runs like this: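 Luminescent ATP viability assay (CellTiter-Glo, 30 min RT) in UAS-bla HEK293H cells carrying the PPAR delta reporter construct, 3000 cells/well, after a 17 h compound treatment at 37 C.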

Assay [5] can be described thus: qHTS assay to identify small molecule antagonists of the peroxisome proliferator-activated receptor delta (PPARd) signaling pathway - cell viability counter screen (AID 743213). Further: nearly all actives have a fitted effect of over 50% in size. Further: potency means the concentration at half of the fitted maximal effect. Summed up: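 HEK293H cells with the PPARd UAS-bla reporter, co-treated 17 h at 37 C with compounds and L165041 (300 nM final), were lysed with CellTiter-Glo. Luminescence indicated viable cell content.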

A short description of assay [6]: qHTS assay to identify small molecule agonists of the farnesoid-X-receptor (FXR) signaling pathway - cell viability counter screen (AID 743218). Further: nearly all actives have a fitted effect of over 45% in size. Further: potency means the concentration at half of the fitted maximal effect. Summed up:
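Quantitative HTS counter screen measuring ATP-based viability via CellTiter-Glo luminescence in HEK 293T cells carrying a UAS-driven beta-lactamase reporter, after 16 h compound exposure at 37 C.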

Assay [7] can be described thus: qHTS assay to identify small molecule antagonists of the farnesoid-X-receptor (FXR) signaling pathway - cell viability counter screen (AID 743221; active means well fitted cell-killing curve with a large enough effect in the repeat runs, not every such curve was filed as active; further: nearly all actives have a fitted effect of over 50% in size). In short, it runs like this: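 In GeneBLAzer FXR-UAS-bla HEK 293T cells stimulated with 50 uM chenodeoxycholic acid (final), compounds acted for 16 h at 37 C. Viability was assessed afterwards by CellTiter-Glo luminescence.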

Assay [8] deals with Vitamin D3 receptor (Homo sapiens) (UniProt P11473). As to the kind of experiment: qHTS assay to identify small molecule agonists of the vitamin D receptor (VDR) signaling pathway (AID 743222; calls by dose curve). Summed up: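 Tox21 cell reporter format: VDR-bla line, 16 h compound exposure in 5% CO2 at 37C, then fluorescence intensity after 2 h with LiveBLAzer B/G FRET substrate.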
Sequence of Vitamin D3 receptor (Homo sapiens) (P11473 whole entry, looked up): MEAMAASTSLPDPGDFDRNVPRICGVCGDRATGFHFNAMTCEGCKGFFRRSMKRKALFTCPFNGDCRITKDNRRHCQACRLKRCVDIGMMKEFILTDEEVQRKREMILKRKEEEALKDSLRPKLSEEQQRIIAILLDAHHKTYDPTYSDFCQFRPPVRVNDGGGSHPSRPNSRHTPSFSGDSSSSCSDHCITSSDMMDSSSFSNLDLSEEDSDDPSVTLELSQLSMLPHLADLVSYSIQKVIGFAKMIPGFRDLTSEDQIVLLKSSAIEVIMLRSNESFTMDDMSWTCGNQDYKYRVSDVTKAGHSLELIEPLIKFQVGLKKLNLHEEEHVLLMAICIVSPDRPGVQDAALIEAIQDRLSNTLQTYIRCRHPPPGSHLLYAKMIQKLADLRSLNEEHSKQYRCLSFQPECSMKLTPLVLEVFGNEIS
The nature of assay [9]: qHTS assay to identify small molecule that activate the aryl hydrocarbon receptor (AhR) signaling pathway - cell viability counter screen (AID 743086).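 Further: HepG2 liver cells carrying the AhR DRE luciferase reporter; series mostly up to about 70 µM; nearly all actives have a fitted effect of over 45% in size.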 In short, it runs like this: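 HepG2-AhR-luc (HG2L7.5c1) cells, 4000/well, were preincubated 5 h at 37C, exposed to compound in qHTS format for 24 hr at 37C, then given CellTiter-Fluor for 30 min; viability was read as fluorescence in the reporter wells.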

The nature of assay [10]: qHTS assay to identify small molecule antagonists of the peroxisome proliferator-activated receptor gamma (PPARg) signaling pathway - cell viability counter screen (AID 743194). Further: nearly all actives have a fitted effect of over 55% in size. Further: potency means the concentration at half of the fitted maximal effect. In short, it runs like this:
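PPARg-UAS-bla HEK293H cells were plated, rested 5 h at 37 C, then treated with compounds plus rosiglitazone (50 nM final) for 17 h at 37 C; viability was then read by CellTiter-Glo luminescence after 30 min at room temperature.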

A short description of assay [11]: qHTS assay for small molecule activators of the heat shock response signaling pathway (AID 743210; active means well fitted activation curve with a large enough effect in the signal ratio in the repeat runs, with a control signal flat, not every such curve was filed as active; the % refers to the signal ratio; further: series mostly up to about 63 µM). Summed up: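 Heat shock element–beta-lactamase HeLa reporter cells; qHTS with compounds for 5 h at 37 C; detection by FRET substrate fluorescence after 2.5 h at RT.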
The target in assay [12] is Bile acid receptor (Homo sapiens) (UniProt Q96RI1). As to the kind of experiment: qHTS assay to identify small molecule agonists of the farnesoid-X-receptor (FXR) signaling pathway (AID 743220; active means well fitted activation curve with a large enough effect in the signal ratio in the repeat runs, not every such curve was filed as active; the % refers to the signal ratio). Summed up:
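FXR-UAS-bla HEK 293T cells carrying a UAS-driven beta-lactamase reporter were plated for 5 h at 37C/5% CO2, then exposed to DMSO-dissolved Tox21 10K compounds for 16 h at 37C. A LiveBLAzer B/G FRET substrate was loaded for 2 h at room temperature before fluorescence reading.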

Assay [13] has as its target Vitamin D3 receptor (Homo sapiens) (UniProt P11473). Briefly: qHTS assay to identify small molecule antagonists of the vitamin D receptor (VDR) signaling pathway (AID 743223; active means well fitted inhibition curve with a large enough effect in the signal ratio in the repeat runs, not every such curve was filed as active; the % refers to the signal ratio). Summed up: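 Agonist 1alpha,25-dihydroxyvitamin D3 (3 nM in well) was added with each compound to VDR-bla cells preincubated 4 h. Cells stood 16 h at 37C, then FRET substrate 2 h at room temperature; fluorescence intensity recorded.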

Assay [14] deals with Bile acid receptor (Homo sapiens) (UniProt Q96RI1). Briefly: qHTS assay to identify small molecule antagonists of the farnesoid-X-receptor (FXR) signaling pathway (AID 743217; active means well fitted inhibition curve with a large enough effect in the signal ratio in the repeat runs, not every such curve was filed as active; the % refers to the signal ratio). Summed up:
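Test compounds are pin-transferred onto FXR-bla HEK 293T cells, then chenodeoxycholic acid is added at 50 uM final. After 16 h at 37 °C, LiveBLAzer B/G substrate is applied for 2 h at room temperature and fluorescence read.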

Assay [15] concerns the target Peroxisome proliferator-activated receptor delta (Homo sapiens) (UniProt Q03181). Briefly: qHTS assay to identify small molecule agonists of the peroxisome proliferator-activated receptor delta (PPARd) signaling pathway (AID 743212; calls by dose curve). Summed up:
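Beta-lactamase reporter read by fluorescence (LiveBLAzer B/G FRET, 2 h, room temperature). Test agents, in DMSO, incubated at 37 C with PPARd-bla HEK293H cells.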

Assay [16] shares this target. As to the kind of experiment: qHTS assay to identify small molecule antagonists of the peroxisome proliferator-activated receptor delta (PPARd) signaling pathway (AID 743215; active means well fitted inhibition curve with a large enough effect in the signal ratio in the repeat runs, not every such curve was filed as active; the % refers to the signal ratio;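 further: cells stimulated with agonist L165041 at 300 nM final during compound exposure; series mostly up to about 62 µM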). Summed up:
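Here, a reporter line (HEK293H, beta-lactamase under a UAS) measures PPARd signaling. Compounds are tested against agonist L165041 at 300 nM final concentration over 17 h at 37 C, with fluorescence read after substrate.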

Assay [17] addresses Peroxisome proliferator-activated receptor gamma (Homo sapiens) (UniProt P37231). As to the kind of experiment: qHTS assay to identify small molecule antagonists of the peroxisome proliferator-activated receptor gamma (PPARg) signaling pathway (AID 743191; calls by dose curve; further: nearly all actives have a fitted effect of over 30% in size; further: potency means the concentration at half of the fitted maximal effect). In short, it runs like this: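 GeneBLAzer PPARg UAS-bla HEK293H cells carrying a UAS-driven beta-lactamase reporter were plated at 3000 cells/well, preincubated 5 h at 37C, then given compound for 17 h at 37C; LiveBLAzer B/G FRET substrate was read after 1 h at room temperature.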
On the % scale 0 is the no-effect control and ±100 the full control effect.

Sequence of Peroxisome proliferator-activated receptor gamma (Homo sapiens) (P37231 whole entry, looked up): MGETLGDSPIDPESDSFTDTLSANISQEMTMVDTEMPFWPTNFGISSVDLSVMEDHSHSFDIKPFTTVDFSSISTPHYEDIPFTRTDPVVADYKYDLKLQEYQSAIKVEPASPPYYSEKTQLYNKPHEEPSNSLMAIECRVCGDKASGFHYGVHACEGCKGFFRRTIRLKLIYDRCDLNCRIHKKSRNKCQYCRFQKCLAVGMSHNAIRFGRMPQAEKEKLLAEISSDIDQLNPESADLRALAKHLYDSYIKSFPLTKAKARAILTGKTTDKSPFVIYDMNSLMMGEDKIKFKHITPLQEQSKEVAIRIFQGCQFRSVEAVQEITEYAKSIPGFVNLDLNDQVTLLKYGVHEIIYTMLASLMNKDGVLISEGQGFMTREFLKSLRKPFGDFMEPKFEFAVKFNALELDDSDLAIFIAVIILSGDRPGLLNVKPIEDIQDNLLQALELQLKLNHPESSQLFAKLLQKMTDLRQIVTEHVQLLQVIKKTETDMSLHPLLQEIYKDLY
Sequence of Peroxisome proliferator-activated receptor delta (Homo sapiens) (Q03181 whole entry, looked up): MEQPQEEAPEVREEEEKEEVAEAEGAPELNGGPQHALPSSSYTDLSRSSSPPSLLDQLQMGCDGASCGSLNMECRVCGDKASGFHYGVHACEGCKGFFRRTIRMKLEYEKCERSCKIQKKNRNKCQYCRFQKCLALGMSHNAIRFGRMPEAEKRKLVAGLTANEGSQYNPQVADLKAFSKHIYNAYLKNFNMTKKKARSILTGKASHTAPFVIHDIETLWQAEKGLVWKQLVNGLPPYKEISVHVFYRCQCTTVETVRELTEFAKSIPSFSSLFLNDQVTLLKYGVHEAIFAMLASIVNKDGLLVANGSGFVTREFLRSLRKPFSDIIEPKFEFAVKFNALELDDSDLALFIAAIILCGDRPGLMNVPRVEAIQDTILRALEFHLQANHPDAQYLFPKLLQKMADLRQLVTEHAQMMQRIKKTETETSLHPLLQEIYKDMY
Sequence of Bile acid receptor (Homo sapiens) (Q96RI1 whole entry, looked up): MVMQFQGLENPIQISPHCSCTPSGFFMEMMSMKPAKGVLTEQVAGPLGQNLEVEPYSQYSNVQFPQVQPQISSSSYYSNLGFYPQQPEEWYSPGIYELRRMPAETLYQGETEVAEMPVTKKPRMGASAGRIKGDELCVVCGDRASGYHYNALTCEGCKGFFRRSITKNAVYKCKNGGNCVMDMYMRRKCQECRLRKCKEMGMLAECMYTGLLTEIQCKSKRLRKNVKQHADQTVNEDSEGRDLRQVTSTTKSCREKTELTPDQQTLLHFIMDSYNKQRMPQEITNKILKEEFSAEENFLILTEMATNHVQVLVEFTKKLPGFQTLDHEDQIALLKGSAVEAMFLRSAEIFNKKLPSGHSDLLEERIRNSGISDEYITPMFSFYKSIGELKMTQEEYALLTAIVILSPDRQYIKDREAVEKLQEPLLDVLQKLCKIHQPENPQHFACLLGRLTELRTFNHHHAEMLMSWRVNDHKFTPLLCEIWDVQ

Consider `CN(C)CCN(Cc1ccsc1)c1ccccn1`, for which the Potency entry in [1], in [2], in assay [3], in [4], in [5] and in [6] was “inactive” in each case. For the same compound, the Potency entry in [7] and in assay [8] was “inactive” each time.
Regarding `CN(C)c1ccc(/C=C/c2ccc([N+](=O)[O-])cc2)cc1`, the viability change, negative = cytotoxic in assay [9] is 24.5% [at 8.47 µM]; in assay [2] it was 0.634% [at 8.36 µM]; in assay [5], 1.68% [at 6.26 µM]; in assay [6], -8.77% [at 5.95 µM]. Besides, the figures for the activity change, negative = cytotoxicity in assay [10], in assay [3] and in assay [7] were 9.25% [at 5.95 µM], -1.13% [at 5.95 µM] and -0.888% [at 5.95 µM], respectively. Moreover, the activation in [1] was -18.5% [at 8.36 µM]; in assay [11] it was 0.443% [at 5.95 µM]; in assay [12], -3.79% [at 5.95 µM]. Also, the activity change, negative = inhibition in [13] is -22.2% [at 6.95 µM].
Regarding `Nc1ccccc1S(=O)(=O)c1ccccc1`, the Potency result in assay [9], in assay [10], in assay [2], in assay [11], in [5] and in assay [14] was “inactive” throughout. In addition, the Potency result in assay [12], in assay [7] and in [8] was “inactive” in each case.
As for `O=C(NCC1CN(c2ccc(N3CCOCC3=O)cc2)C(=O)O1)c1ccc(Cl)s1` (stereo not given), the Potency result in assay [10], in assay [1], in assay [2], in [11], in assay [4] and in assay [15] was “inactive” in each case. Further, the Potency entry in [16], in [7] and in [8] was “inactive” in each case. For the same compound, in assay [13], the compound was classed as inactive.
With `CCCCCCOC(=O)NC(=N)c1ccc(NCc2nc3cc(C(=O)N(CCC(=O)OCC)c4ccccn4)ccc3n2C)cc1`, the Potency in [17] is 29.8 µM (active); in [10] it was 13.3 µM (active); in [2], 26.6 µM (active); in assay [5], 23.7 µM (active); in assay [6], 26.6 µM (active). Moreover, the Potency result in [11] and in [12] was “inactive” in each case. The compound was called inactive in assay [13].
Consider `O=C(O)C1(C(=O)O)CCC1.[NH2-].[NH2-].[Pt+2]`, for which the Potency entry in assay [17], in assay [10], in assay [2], in assay [3], in assay [11] and in [4] was “inactive” throughout. In addition, the Potency result in [15], in [16], in assay [14], in [6], in assay [12] and in assay [7] was “inactive” each time.
As for `CCCCCCc1ccc(-c2ccc(C#N)cc2)cc1`, the Potency result in assay [9], in assay [10], in assay [1], in assay [2], in [11] and in assay [15] was “inactive” each time. Moreover, the Potency result in [5], in assay [16], in assay [14], in [12] and in [7] was “inactive” in each case.
With `COc1cc2nc(N3CCN(C(=O)C4COc5ccccc5O4)CC3)nc(N)c2cc1OC` (stereo not given), the Potency result in assay [9], in [10], in assay [1], in assay [11], in assay [5] and in assay [12] was “inactive” in each case. The Potency entry in [7] and in [8] was “inactive” throughout. The Potency in assay [2] was 29.8 µM (active). Also, the outcome in [13] was inactive.
With `CCOC(=O)C(=O)CCc1ccccc1`, the Potency entry in assay [17], in assay [1], in assay [2], in [3], in assay [11] and in [4] was “inactive” in each case. The Potency entry in assay [15], in assay [5], in assay [16], in assay [6] and in assay [7] was “inactive” throughout.
